Results on nine compounds are retold here after PubChem BioAssay (NCI).

What all share (experiment): NCI-60 one-dose screen, 48 h (100 = growth as untreated, 0 = no growth, -100 = all killed)
One experiment has as its system RPMI-8226 leukemia. Conditions: 10 µM.
The test system of the next experiment is OVCAR-8 ovarian. Conditions: 10 µM.
For another experiment, the system named is OVCAR-5 ovarian. The note with it: 10 µM.
The test system of the next experiment is OVCAR-4 ovarian. Conditions: 10 µM.
In the next experiment the test system is SK-OV-3 ovarian. The note with it: 10 µM.
The next experiment concerns IGROV1 ovarian. Conditions: 10 µM.
The next experiment deals with OVCAR-3 ovarian. The note with it: 10 µM.
The next experiment relates to HS 578T breast. Conditions: 10 µM.
Another experiment relates to NCI/ADR-RES ovarian. The note with it: 10 µM.
Another experiment concerns T-47D breast. The note with it: 10 µM.
For the next experiment, the system named is BT-549 breast. The note with it: 10 µM.
A further experiment has as its system MDA-MB-435 melanoma. The note with it: 10 µM.
A further experiment relates to SW-620 colon. The note with it: 10 µM.
The subject of a further experiment is MCF7 breast. Conditions: 10 µM unless noted.
For a further experiment, the system named is HCT-116 colon. The note with it: 10 µM.
For another experiment, the system named is KM12 colon. Conditions: 10 µM.
Another experiment concerns HCC-2998 colon. The note with it: 10 µM.

About 83,000 compounds went through this panel and 20% of them were active in at least one assay; those are over-represented in the sample as a whole.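 Cells were grown in 96-well plates and exposed to the test compound at a single concentration for 48 hours; results are reported as percent growth, with values below 10 considered active.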 A number with no mark means an inactive call. Active and inactive are the calls of the source.

For the compound `CC(=O)c1cc2c(cc1F)C(C)(C)CCC2(C)C`, the growth in the experiment with RPMI-8226 leukemia was 114%; in the experiment on OVCAR-8 ovarian, 104%; in the experiment with OVCAR-5 ovarian it was 90.1%; in the experiment with OVCAR-4 ovarian, 103%; in the experiment with SK-OV-3 ovarian it was 105%; in the experiment with IGROV1 ovarian, 101%. In addition, the growth in the experiment with OVCAR-3 ovarian was 101%; in the experiment with HS 578T breast, 99%; in the experiment on NCI/ADR-RES ovarian, 99.3%; in the experiment on T-47D breast, 109%; with BT-549 breast it was 101%; in the experiment on MDA-MB-435 melanoma it was 106%. Further, the growth with SW-620 colon is 102%; in the experiment on MCF7 breast it was 101%; in the experiment on HCT-116 colon it was 94.4%; in the experiment with KM12 colon, 107%.
Consider `O=C(Cc1nc2ccc([N+](=O)[O-])cc2nc1CC(=O)c1ccccc1)c1ccccc1`, for which the growth with RPMI-8226 leukemia was 42.9%; with OVCAR-8 ovarian, 50%; in the experiment with OVCAR-5 ovarian, 89.6%; in the experiment with OVCAR-4 ovarian, 34.3%; in the experiment on SK-OV-3 ovarian, 103%; in the experiment on IGROV1 ovarian, 79.2%. Further, the growth in the experiment on OVCAR-3 ovarian was 60.1%; in the experiment with HS 578T breast it was 51.6%; in the experiment on NCI/ADR-RES ovarian it was 29.8%; with BT-549 breast it was 37.3%; in the experiment with MDA-MB-435 melanoma, 63.3%; with SW-620 colon it was 62.6%. For the same compound, the growth in the experiment on MCF7 breast is 30.1%; with HCT-116 colon, 34.8%; in the experiment on HCC-2998 colon, 89%; in the experiment on KM12 colon, 39.4%.
Consider `CN1C(=O)CN2CCc3ccccc3C2c2cc(Cl)ccc21` (stereo unspecified), for which the growth in the experiment with RPMI-8226 leukemia is 88.3%; in the experiment on OVCAR-8 ovarian, 101%; in the experiment on OVCAR-5 ovarian, 83.9%; in the experiment on OVCAR-4 ovarian, 104%; with SK-OV-3 ovarian, 90.7%; in the experiment on IGROV1 ovarian, -12.2% (active). Moreover, the growth in the experiment with OVCAR-3 ovarian was 103%; with HS 578T breast, -5.49% (active); with NCI/ADR-RES ovarian, 96.7%; in the experiment on T-47D breast, 104%; in the experiment with BT-549 breast it was 99.7%; in the experiment on MDA-MB-435 melanoma it was 105%. Besides, the growth in the experiment with SW-620 colon is -33.6% (active); in the experiment with MCF7 breast, 84.5%; in the experiment with HCT-116 colon, 82.5%; in the experiment on HCC-2998 colon, 98.1%; in the experiment on KM12 colon, 106%.
As to `CSc1[nH]c(=O)ncc1F`, the growth in the experiment with RPMI-8226 leukemia was 106%; in the experiment on OVCAR-8 ovarian, 95.4%; in the experiment with OVCAR-5 ovarian, 102%; in the experiment on OVCAR-4 ovarian it was 102%; with SK-OV-3 ovarian, 119%; with IGROV1 ovarian, 110%. The growth is 107% in the experiment with OVCAR-3 ovarian; 103% with HS 578T breast; 99.3% in the experiment on NCI/ADR-RES ovarian; 94.1% in the experiment with BT-549 breast; 102% in the experiment on MDA-MB-435 melanoma; 102% in the experiment with SW-620 colon. The growth was 96% in the experiment on MCF7 breast, 98.3% in the experiment on HCT-116 colon, 96.8% in the experiment with HCC-2998 colon and 104% in the experiment with KM12 colon.
As for `COC(=O)c1[nH]c(=O)c(C#N)c(C(=O)OC)c1C(=O)c1ccccc1`, the growth in the experiment with RPMI-8226 leukemia was 107%; in the experiment on OVCAR-8 ovarian it was 101%; in the experiment with OVCAR-5 ovarian, 113%; in the experiment with OVCAR-4 ovarian, 97.5%; with SK-OV-3 ovarian, 101%; in the experiment on IGROV1 ovarian it was 105%. The growth is 107% in the experiment on OVCAR-3 ovarian; 84.4% in the experiment with HS 578T breast; 97.5% in the experiment on NCI/ADR-RES ovarian; 110% with BT-549 breast; 99.9% with MDA-MB-435 melanoma; 102% in the experiment with SW-620 colon. Besides, the growth was 68.9% in the experiment with MCF7 breast, 99.3% in the experiment with HCT-116 colon, 113% with HCC-2998 colon and 102% in the experiment on KM12 colon.
In the case of `COc1cc2cc(OC(C)=O)c3cc4c(cc3c2c(OC)c1OC)OCO4`, the growth was 97.4% in the experiment on RPMI-8226 leukemia; 102% with OVCAR-8 ovarian; 92.3% with OVCAR-5 ovarian; 111% in the experiment with OVCAR-4 ovarian; 103% with SK-OV-3 ovarian; 107% in the experiment with IGROV1 ovarian. For the same compound, the growth with OVCAR-3 ovarian was 101%; in the experiment with HS 578T breast, 91.4%; in the experiment with NCI/ADR-RES ovarian it was 95.7%; in the experiment with T-47D breast, 106%; in the experiment on MDA-MB-435 melanoma, 102%; in the experiment with SW-620 colon, 96.9%. Also, the growth with MCF7 breast was 93.6%; in the experiment on HCT-116 colon, 104%; in the experiment with HCC-2998 colon, 107%; with KM12 colon it was 99.8%.
With `c1ccc2c(N3CCCCC3)ncnc2c1`, the growth in the experiment with RPMI-8226 leukemia was 66.9%; in the experiment with OVCAR-8 ovarian, 94.4%; in the experiment with OVCAR-5 ovarian, 99.9%; in the experiment with OVCAR-4 ovarian, 96.8%; with SK-OV-3 ovarian, 94%; in the experiment with IGROV1 ovarian, 96%. The growth was 97.3% with OVCAR-3 ovarian; 91% in the experiment on NCI/ADR-RES ovarian; 130% in the experiment on T-47D breast; 109% with MDA-MB-435 melanoma; 98% in the experiment with SW-620 colon; 96.6% in the experiment on MCF7 breast. Besides, the growth in the experiment with HCT-116 colon is 88.4%; in the experiment on HCC-2998 colon, 81.1%; in the experiment on KM12 colon, 103%.
As for `NC(=S)CN1CCOCC1`, the growth was 93.7% in the experiment on RPMI-8226 leukemia; 105% in the experiment on OVCAR-8 ovarian; 105% in the experiment with OVCAR-5 ovarian; 121% in the experiment on OVCAR-4 ovarian; 112% with SK-OV-3 ovarian; 102% in the experiment with IGROV1 ovarian. The growth in the experiment on OVCAR-3 ovarian is 111%; with NCI/ADR-RES ovarian, 105%; in the experiment on T-47D breast it was 114%; in the experiment with MDA-MB-435 melanoma it was 111%; in the experiment with SW-620 colon, 103%; with HCT-116 colon, 109%. For the same compound, the growth with HCC-2998 colon and in the experiment on KM12 colon was 102% throughout.
Consider `CCOC(=O)c1cc(/C=C/c2ccc(Cl)cc2Cl)on1`, for which the growth in the experiment on RPMI-8226 leukemia is 2.84% (active); in the experiment with OVCAR-8 ovarian it was 24.1%; in the experiment on OVCAR-5 ovarian it was 58.8%; in the experiment on OVCAR-4 ovarian it was 76%; in the experiment on SK-OV-3 ovarian, 104%; in the experiment with IGROV1 ovarian it was 82.2%. Moreover, the growth is 24.4% in the experiment with OVCAR-3 ovarian; 71.8% in the experiment with HS 578T breast; -34.9% (active) in the experiment on NCI/ADR-RES ovarian; 66.8% in the experiment on MDA-MB-435 melanoma; -13.6% (active) with SW-620 colon; 0.711% (active) with MCF7 breast. The values for the growth in the experiment with HCT-116 colon, in the experiment with HCC-2998 colon and with KM12 colon were -86.6% (active), 82% and -29.7% (active), respectively.
